# Results filed as inconclusive are left out. Calls of active or inactive are those of the source. The calls were made as follows: active = hit-call score of the fitted dose curve at least 0.9, where 1 is the maximum; inconclusive = response in the unintended direction; inactive = score below 0.9.
# Tests used:
# [1] = target: human Androgen Receptor (AR), AR (gene 367) (UniProt P10275); experiment: ATG_hAR_XSP1: Attagene TRANS-FACTORIAL Multi-Species (XSP1) HepG2 Assay for human Androgen Receptor (AR) (AID 2283785)
# Protocol: ATG_XSP1_multi-species_TRANS is a cell-based, multiplexed assay created by modifying the existing Attagene TRANS-FACTORIAL system to include a panel of nuclear receptors from some or all the following species: human (Homo sapiens), mouse (Mus musculus), frog (Xenopus laevis), zebrafish (Danio rerio), chicken (Gallus gallus), and turtle (Chrysemys picta). The ECOTOX-FACTORIAL format uses HepG2, a human liver cell line, with measurements taken at 24 hours after chemical dosing in a 24-well plate. Xsp1 included 3 nM 6-alpha-fluorotestosterone to partially stimulate the androgen receptor.ATG_hAR_XSP1 is one of 29 assay components measured or calculated from the ATG_XSP1_multi-species_TRANS assay. It is designed to make measurements of mRNA induction, a form of inducible reporter, as detected with fluorescence intensity signals by Reverse transcription polymerase chain reaction (RT-PCR) and Capillary electrophoresis technology.The assay endpoint ATG_hAR_XSP1 was analyzed in the positive analysis fitting direction relative to DMSO as the negative control and baseline of activity. […] Furthermore, this assay endpoint can be referred to as a primary readout, because this assay has produced multiple assay endpoints where this one serves a reporter gene function. […]
# [2] = tested on: turtle Androgen Receptor (AR), gene 101947425; experiment: ATG_trAR_XSP1: Attagene TRANS-FACTORIAL Multi-Species (XSP1) HepG2 Assay for turtle Androgen Receptor (AR) (AID 2283786)
# Procedure, shortened: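 Partial androgen stimulation is provided by 3 nM 6-alpha-fluorotestosterone in a multi-species trans-factorial panel expressing a turtle AR–GAL4 fusion in HepG2. After 24 h, reporter mRNA is measured by RT-PCR and capillary electrophoresis and fitted upward against DMSO.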
# [3] = target: GAL4 Transcription Factor (Internal Marker), GAL4 (gene 855828) (UniProt P04386); experiment: ATG_GAL4_XSP1: Attagene TRANS-FACTORIAL Multi-Species (XSP1) HepG2 Assay for GAL4 Transcription Factor (Internal Marker) (AID 2283789)
# Procedure, shortened: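 This background-control endpoint measures GAL4-driven reporter mRNA via RT-PCR and capillary electrophoresis of labelled fragments. Transiently transfected HepG2 cells were treated 24 h, with 3 nM 6-alpha-fluorotestosterone included, and gain-of-signal was fitted against DMSO.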
# [4] = ATG_M_06_XSP1: Attagene TRANS-FACTORIAL Multi-Species (XSP1) HepG2 Assay for M06 Transcription Factor (Internal Marker) (AID 2283790)
# Procedure, shortened: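 This background-control readout tracks M06 reporter mRNA, measured by RT-PCR and capillary electrophoresis. HepG2 cells transiently carrying the GAL4-UAS reporter panel were dosed for 24 h with 3 nM 6-alpha-fluorotestosterone added for partial AR stimulation; increases were scored relative to DMSO.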
# [5] = ACEA_AR_agonist_AUC_viability: ACEA Biosciences xCELLigence Real-Time Cell Analysis on Androgen Receptor Agonism for Viability (AID 2283775);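 as to AC50: viability read 80 hours after compound addition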
# Procedure, shortened: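 Viability endpoint from xCELLigence impedance in 22Rv1 prostate cells at 80 h. Eight-point series, 100 uM maximum final.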
# [6] = STM_H9_NormalizedViability: Cytotoxicity Assessment at 120 hours in the Stemina devTOX quickPredict H9 human embryonic stem cell (hESC)-based Assay (AID 2283784)
# Procedure, shortened: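 CellTiter-Fluor RFU, background-subtracted, expressed relative to 0.1% DMSO neutral control by plate. Pluripotent H9 cells; treatment with daily re-dosing. Plates carried 1uM methotrexate (positive) and 5 nM methotrexate (negative) references.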
# AR (gene 367) [7] = target: AR (gene 367) (UniProt P10275); experiment: ACEA_AR_antagonist_80hr: ACEA Biosciences xCELLigence Real-Time Cell Analysis on Androgen Receptor Antagonism for Proliferation (AID 2283787);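 also: 22Rv1 human prostate cancer cells with growth followed by electrical impedance; hits lower the impedance growth signal relative to DMSO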
# Procedure, shortened: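 Measures real-time proliferation of 22Rv1 prostate cancer cells by electrode impedance at 80 hours after dosing. Test articles ran at eight concentrations (1:4 steps, top 100 uM final) in biological duplicate.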
# [8] = ACEA_ER_AUC_viability: ACEA Biosciences xCELLigence Real-Time Cell Analysis on Estrogen Receptor Agonism for Viability (AID 2283782);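 also: hit means loss of impedance signal meaning reduced cell growth or viability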
# Procedure, shortened: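 Read-out: real-time electrical impedance (RT-CES) area under curve, loss of signal taken as reduced viability, normalized to DMSO baseline. T-47D cells, charcoal-stripped serum medium, compounds up to 100 uM final, continuous exposure, 80 h.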
# AR (gene 367) [9] = target: AR (gene 367) (UniProt P10275); experiment: ACEA_AR_agonist_80hr: ACEA Biosciences xCELLigence Real-Time Cell Analysis on Androgen Receptor Agonism for Proliferation (AID 2283783);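 also: hits increase impedance growth signal above DMSO baseline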
# Procedure, shortened: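 Impedance (RT-CES) growth signal at 80 h post-dose; 22Rv1 cells, 8-pt 1:4 series, top 100 uM final, DMSO ≤0.5%; duplicate plates; gain-of-signal fit relative to DMSO baseline.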
# [10] = ACEA_AR_antagonist_AUC_viability: ACEA Biosciences xCELLigence Real-Time Cell Analysis on Androgen Receptor Antagonism for Viability (AID 2283776);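 also: 22Rv1 human prostate cancer cells growing on impedance electrode plates; area under impedance growth curve at 80 h after dosing as viability; hits lower the growth signal relative to DMSO meaning cytotoxicity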
# Procedure, shortened: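 Real-time electrical impedance tracks 22Rv1 proliferation after continuous compound exposure (top 100 uM final, 1:4 steps, 8 concentrations). The 80 h area-under-curve serves as the cytotoxicity readout relative to DMSO.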
# AR (gene 367), sequence (P10275 whole entry, looked up): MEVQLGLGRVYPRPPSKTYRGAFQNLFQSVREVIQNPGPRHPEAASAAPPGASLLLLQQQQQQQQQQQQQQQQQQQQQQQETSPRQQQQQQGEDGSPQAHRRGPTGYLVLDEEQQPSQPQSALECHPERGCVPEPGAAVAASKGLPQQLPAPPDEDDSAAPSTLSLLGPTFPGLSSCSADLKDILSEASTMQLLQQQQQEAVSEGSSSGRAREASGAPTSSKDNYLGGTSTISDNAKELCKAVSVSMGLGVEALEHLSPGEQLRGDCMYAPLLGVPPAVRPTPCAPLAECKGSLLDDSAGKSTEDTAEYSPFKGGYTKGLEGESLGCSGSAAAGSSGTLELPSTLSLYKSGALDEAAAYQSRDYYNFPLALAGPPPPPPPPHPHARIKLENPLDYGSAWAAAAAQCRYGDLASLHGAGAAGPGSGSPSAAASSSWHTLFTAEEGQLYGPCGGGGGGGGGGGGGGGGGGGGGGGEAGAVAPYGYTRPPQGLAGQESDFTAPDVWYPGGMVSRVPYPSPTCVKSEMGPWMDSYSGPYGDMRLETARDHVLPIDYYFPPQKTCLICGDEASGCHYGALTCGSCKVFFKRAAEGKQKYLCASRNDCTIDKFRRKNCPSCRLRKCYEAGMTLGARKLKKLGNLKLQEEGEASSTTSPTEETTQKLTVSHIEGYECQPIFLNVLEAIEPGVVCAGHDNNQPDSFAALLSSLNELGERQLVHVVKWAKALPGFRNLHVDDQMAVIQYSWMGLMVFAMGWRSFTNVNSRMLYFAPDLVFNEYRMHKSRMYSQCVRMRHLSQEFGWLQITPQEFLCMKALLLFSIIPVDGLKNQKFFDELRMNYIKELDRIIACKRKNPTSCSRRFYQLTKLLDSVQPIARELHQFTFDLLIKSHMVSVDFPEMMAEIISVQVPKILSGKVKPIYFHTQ
# GAL4 Transcription Factor (Internal Marker), GAL4 (gene 855828), sequence (P04386 whole entry, looked up, the tested form may be a part): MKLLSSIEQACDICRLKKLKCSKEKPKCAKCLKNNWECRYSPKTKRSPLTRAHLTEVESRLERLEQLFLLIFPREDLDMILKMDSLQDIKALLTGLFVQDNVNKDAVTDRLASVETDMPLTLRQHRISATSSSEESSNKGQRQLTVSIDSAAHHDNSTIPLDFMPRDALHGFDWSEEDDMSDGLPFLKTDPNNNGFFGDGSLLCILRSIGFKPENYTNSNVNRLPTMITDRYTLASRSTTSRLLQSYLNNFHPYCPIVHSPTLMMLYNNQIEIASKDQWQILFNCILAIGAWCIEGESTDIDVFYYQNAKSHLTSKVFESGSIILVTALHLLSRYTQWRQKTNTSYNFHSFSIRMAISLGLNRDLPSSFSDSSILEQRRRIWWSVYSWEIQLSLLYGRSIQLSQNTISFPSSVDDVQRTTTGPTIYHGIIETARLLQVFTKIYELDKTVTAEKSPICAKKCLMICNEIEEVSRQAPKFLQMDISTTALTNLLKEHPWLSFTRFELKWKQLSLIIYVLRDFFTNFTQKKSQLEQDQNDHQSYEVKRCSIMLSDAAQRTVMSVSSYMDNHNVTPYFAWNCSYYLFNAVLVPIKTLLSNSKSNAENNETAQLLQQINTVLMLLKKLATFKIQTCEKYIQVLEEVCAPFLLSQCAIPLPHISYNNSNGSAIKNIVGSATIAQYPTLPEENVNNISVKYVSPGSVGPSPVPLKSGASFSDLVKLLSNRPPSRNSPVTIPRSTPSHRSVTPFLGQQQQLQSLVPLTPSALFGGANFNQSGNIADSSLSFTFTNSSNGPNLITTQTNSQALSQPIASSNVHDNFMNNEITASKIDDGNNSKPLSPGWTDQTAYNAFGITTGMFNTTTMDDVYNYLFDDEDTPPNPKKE
# human Androgen Receptor (AR), AR (gene 367), sequence (P10275 whole entry, looked up): as the sequence (P10275 whole entry, looked up) above
smiles,measurement,setting,value
C[C@]12C=CC3=C4CCC(=O)C=C4CC[C@H]3[C@@H]1CC[C@@H]2O,AC50,[1],0.00447 µM (active)
same,AC50,[2],0.00552 µM (active)
CCCCCOC(=O)c1ccccc1C(=O)OCCCCC,outcome,[2],inactive
same,outcome,[3],inactive
same,outcome,[4],inactive
Clc1ccc(C(c2ccc(Cl)cc2)C(Cl)Cl)cc1,outcome,[3],inactive
OCCCBr,outcome,[5],inactive
same,outcome,[6],inactive
O=C1CCCO1,outcome,[5],inactive
same,outcome,[6],inactive
same,outcome,AR (gene 367) [7],inactive
CCCCCCCCOC(=O)c1ccc(C(=O)OCCCCCCCC)c(C(=O)OCCCCCCCC)c1,outcome,[5],inactive
same,outcome,[8],inactive
O=C(O)C1C2CCC(O2)C1C(=O)O (configuration not stated),AC50,[8],21.9 µM (active)
O=[N+]([O-])C(Br)(CO)CO,AC50,[5],29.5 µM (active)
same,AC50,[8],32.7 µM (active)
same,outcome,AR (gene 367) [9],inactive
same,AC50,AR (gene 367) [7],30.6 µM (active)
CCN(CC)N=O,outcome,[6],inactive
CCNS(=O)(=O)C(F)(F)C(F)(F)C(F)(F)C(F)(F)C(F)(F)C(F)(F)C(F)(F)C(F)(F)F,AC50,AR (gene 367) [9],48.2 µM (active)
same,outcome,AR (gene 367) [7],inactive
C1=Cc2cccc3cccc1c23,outcome,[10],inactive
same,outcome,[8],inactive
C[N+](C)(C)CC1CO1 (configuration not stated),outcome,[5],inactive
same,outcome,[8],inactive
same,AC50,[6],24 µM (active)
same,outcome,AR (gene 367) [7],inactive
CN(C)C(=O)Nc1ccc(Cl)cc1,outcome,[5],inactive
same,outcome,[8],inactive
same,outcome,[6],inactive
c1ccc(NNc2ccccc2)cc1,outcome,[8],inactive
Oc1ccc2ccc3cccc4ccc1c2c34,AC50,[5],83.3 µM (active)
same,AC50,[8],79.6 µM (active)
same,outcome,[6],inactive
CC(C)(C)OOC(=O)c1ccccc1,outcome,[5],inactive
same,outcome,[8],inactive
Cc1cc(N=Nc2ccccc2C)ccc1N,AC50,[5],66.1 µM (active)
same,AC50,[8],50 µM (active)
same,AC50,AR (gene 367) [7],52.6 µM (active)
CC(C)N(Cc1ccccc1)C(=O)C(C)(C)C,outcome,[5],inactive
same,outcome,AR (gene 367) [7],inactive
N#CC(Br)(Br)C(N)=O,outcome,[5],inactive
same,outcome,[8],inactive
ClC1=C(Cl)C2(Cl)C3C(Cl)C=CC3C1(Cl)C2(Cl)Cl (configuration not stated),AC50,[5],25 µM (active)
same,AC50,[8],50 µM (active)
[Cl-].[Cl-].[Hg+2],AC50,[5],4.59 µM (active)
same,AC50,[8],16.9 µM (active)
same,AC50,[6],1.36 µM (active)
Clc1ccc(Cl)c(Cl)c1,outcome,[10],inactive
same,outcome,[6],inactive
COC(=O)c1ccccc1N,outcome,[8],inactive
CS(=O)(=O)NC(=O)c1cc(Oc2ccc(C(F)(F)F)cc2Cl)ccc1[N+](=O)[O-],outcome,[8],inactive
Nc1ccc([N+](=O)[O-])cc1,AC50,[5],16.1 µM (active)
same,AC50,[8],7.37 µM (active)
same,AC50,AR (gene 367) [7],22 µM (active)
COc1cc(C=O)cc2c1[C@H](COC(N)=O)[C@]1(OC(C)=O)ON2C[C@H]2[C@@H]1N2C(C)=O,AC50,[5],0.0199 µM (active)
same,AC50,[6],0.00149 µM (active)
Nc1ccc(Oc2ccc(N)cc2)cc1,outcome,[5],inactive
same,AC50,[6],75.5 µM (active)
Clc1ccccc1Cl,outcome,[8],inactive
CC(C)(O)c1cnn2c(-c3ccc(F)c(-c4c(F)cccc4C#N)c3)cnc2n1,outcome,[5],inactive
same,AC50,AR (gene 367) [7],57.9 µM (active)
O=P(OCCCl)(OCCCl)OCCCl,outcome,[8],inactive
same,outcome,[6],inactive
Brc1ccc(Oc2ccccc2)cc1,outcome,[5],inactive
same,outcome,[8],inactive
same,outcome,[6],inactive
Nc1ccc(N=Nc2ccccc2)cc1,AC50,[5],50 µM (active)
same,AC50,[8],5.24 µM (active)
OCCCl,outcome,[8],inactive
CNC(=O)Oc1cccc2c1OC(C)(C)C2,outcome,[5],inactive
same,outcome,[8],inactive
same,AC50,[6],21.4 µM (active)
same,outcome,AR (gene 367) [7],inactive
Cc1cccc(N)c1N,outcome,[10],inactive
same,outcome,[8],inactive
same,AC50,[6],75.7 µM (active)
Cc1ccc(N)c(N)c1,AC50,[10],50 µM (active)
same,AC50,[8],6.06 µM (active)
same,AC50,[6],26.9 µM (active)
CCCCC(CC)COC(=O)c1ccc(C(=O)OCC(CC)CCCC)c(C(=O)OCC(CC)CCCC)c1 (configuration not stated),outcome,AR (gene 367) [9],inactive
CCOC(=O)[C@]1(c2ccccc2)Oc2ccccc2[C@@H]1N,AC50,[5],69.4 µM (active)
same,outcome,[8],inactive
Nc1ccc(Cl)cc1N,AC50,[10],50 µM (active)
same,outcome,[8],inactive
same,outcome,AR (gene 367) [9],inactive
same,AC50,AR (gene 367) [7],50 µM (active)
CC(C)COC(=O)c1ccccc1C(=O)OCC(C)C,AC50,[5],74.9 µM (active)
same,outcome,[8],inactive
same,outcome,[6],inactive
c1ccc2c(c1)-c1cccc3cccc-2c13,AC50,[10],8.92 µM (active)
same,outcome,[8],inactive

# Reference: PubChem BioAssay (EPA / NIEHS)
